# The supplement of paper PMC6555819
# How the values were obtained:
# Assay in all cases: PBM binding z-score (relative to random genomic background probes); higher = stronger binding; sequences stand for … in GC…GCGATTGACAGCGTAGAATGAAGG
# [1] = test system: FXR:RXRa (NR concentration 270 nM, RXRa partner concentration 90 nM)
# Summary of the method: (§1)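 The probes on custom Agilent 4×180K protein-binding microarrays were double-stranded, with 34-nt variable regions bearing direct-repeat seeds, single-nucleotide variants, half-site ablations and random human genomic background sequences. Incubation lasted 1 h with ligand-free nuclear receptor dimers in PBS pH 7.4, 2% milk, 0.02% Triton X-100, 1 mM DTT, 0.2 mg/mL BSA and 0.4 mg/ml salmon testes DNA. Antibodies against each partner (one per run) detected bound dimers, and fluorescence scans were regression-normalized. Binding z-scores take the random background probes as reference.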
# [2] = test system: LXRa:RXRa (NR concentration 270 nM, RXRa partner concentration 90 nM)
# Summary of the method: as §1
# [3] = test system: LXRa homodimer (NR concentration 270 nM)
# Summary of the method: as §1
# [4] = test system: LXRb:RXRa (NR concentration 270 nM, RXRa partner concentration 90 nM)
# Summary of the method: as §1
# [5] = test system: LXRb homodimer (NR concentration 270 nM)
# Summary of the method: as §1
# [6] = test system: PPARa:RXRa (NR concentration 270 nM, RXRa partner concentration 90 nM)
# Summary of the method: as §1
# [7] = test system: PPARg:RXRa (NR concentration 180 nM, RXRa partner concentration 90 nM)
# Summary of the method: as §1
# [8] = test system: PPARg:RXRa 270nM:90nM, anti-RXR (NR concentration 270 nM, RXRa partner concentration 90 nM)
# Summary of the method: as §1
# [9] = test system: PPARg:RXRa 30nM:10nM, anti-RXR (NR concentration 30 nM, RXRa partner concentration 10 nM)
# Summary of the method: as §1
# [10] = test system: PPARg:RXRa 90nM:30nM, anti-RXR (NR concentration 90 nM, RXRa partner concentration 30 nM)
# Summary of the method: as §1
# [11] = test system: PPARg:RXRa DBDmut IVT, anti-RXR (DBD mutation: RXRa K156A/R161A, NR concentration 270 nM, RXRa partner concentration 90 nM)
# Summary of the method: as §1
# [12] = test system: PPARg:RXRa IVT, anti-PPARg (NR concentration 270 nM, RXRa partner concentration 90 nM)
# Summary of the method: as §1
# [13] = test system: PPARg DBDmut:RXRa IVT, anti-PPARg (DBD mutation: PPARg1 K132A/R137A, NR concentration 270 nM, RXRa partner concentration 90 nM)
# Summary of the method: as §1
# [14] = test system: PPARg DBDmut IVT, anti-PPARg (DBD mutation: PPARg1 K132A/R137A, NR concentration 270 nM)
# Summary of the method: as §1
# [15] = test system: PPARg homodimer (NR concentration 180 nM)
# Summary of the method: as §1
# [16] = test system: PXR:RXRa (NR concentration 270 nM, RXRa partner concentration 90 nM)
# Summary of the method: as §1
# [17] = test system: PXR homodimer (NR concentration 270 nM)
# Summary of the method: as §1
# [18] = test system: RARa:RXR (NR concentration 270 nM, RXRa partner concentration 90 nM)
# Summary of the method: as §1
# [19] = test system: RARa homodimer (NR concentration 270 nM)
# Summary of the method: as §1
# [20] = test system: RARb:RXRa (NR concentration 270 nM, RXRa partner concentration 90 nM)
# Summary of the method: as §1
Sequence,PBM binding z-score [1],PBM binding z-score [2],PBM binding z-score [3],PBM binding z-score [4],PBM binding z-score [5],PBM binding z-score [6],PBM binding z-score [7],PBM binding z-score [8],PBM binding z-score [9],PBM binding z-score [10],PBM binding z-score [11],PBM binding z-score [12],PBM binding z-score [13],PBM binding z-score [14],PBM binding z-score [15],PBM binding z-score [16],PBM binding z-score [17],PBM binding z-score [18],PBM binding z-score [19],PBM binding z-score [20]
GGAACGAGGGCAAAGTTGGTAGCATCTGTCGACG,1.06,0.577,-0.241,0.306,-0.429,3.14,5,5.51,4.45,5.44,4.05,3.9,0.127,-0.27,0.782,0.589,-0.136,0.765,-0.548,2.31
CATACTAGGTCACGAAAGGTCAAAGTCGAATGAC,7.5,8.25,8.77,7.29,3.6,6.39,9.53,7.93,6.31,8.01,7.83,8.34,2.56,1.91,3.01,7.08,3.85,7.57,4.19,5.65
ATATGTAGGTTATCAGGTCATTCAGTTTGCGCAT,3.19,3.57,4.4,2.93,1.68,4.62,7.23,5.99,4.05,5.54,7.41,7.44,1.79,2.79,2.91,3.44,9.35,3.2,2.11,2.86
GCTATTAGTTGAAATGGCAACCGAATGATTCTCG,-0.365,-0.424,-0.152,-0.394,-0.166,-0.14,0.344,0.398,0.213,0.114,0.598,-0.104,0.641,0.526,0.501,-0.119,0.359,-0.166,0.404,-0.346
CCTAGTAGTTGACCATAAGGGCAACCGAAGCTCG,0.577,0.379,0.118,0.228,0.0472,0.369,0.269,0.285,-0.556,0.0396,-0.333,0.506,-0.485,-0.576,1.26,0.431,0.221,0.651,0.534,1.49
GCTCGGAGGACAAGGTCAAAGCTTTGTCCGTAGA,4.6,3.98,0.466,3.14,0.0189,4.19,2.56,3.57,0.553,2.47,0.217,2.07,-1.59,-1.02,1.34,3.51,0.43,3.77,-0.688,4.08
TCTCTTAGTTGATTAGGGCAACCGAAACAGCGGA,0.698,0.799,0.13,0.868,1.26,1.22,0.00699,2.24,3.88,3.1,2.63,1.67,0.796,1.17,1.28,0.757,0.477,0.892,0.846,1.51
GTACCAAGGTGATTAGGTCGTTGATGAGTAGGCG,0.478,0.469,0.085,0.0701,-0.428,0.886,0.547,0.741,-0.00723,0.0201,1.26,1.63,0.301,-0.28,1.06,0.265,0.198,0.753,0.341,1.1
CGTCCAAGGTCATAGGAGGTCAGTGATGACAGAT,7.57,7.22,5.1,5.96,1.02,5.77,5.63,5.82,2.23,4.02,3.37,4.38,0.469,0.243,3.94,6.6,3.48,5.69,2.24,5.32
ACAGACAGGCGAGTGAAGGTAACTCAGCTGGACG,0.222,-0.221,-0.463,-0.649,-0.426,-0.25,0.686,-0.142,-0.453,-0.153,-0.427,-0.121,0.466,-0.29,0.0641,-0.279,-0.674,0.193,-0.258,0.0266
CAAACTAGGTCACAAAGGTCAAAGTCCGTGCGTA,7.43,6.7,7.48,6.59,3,6.49,10.3,8.31,7.58,8.55,8.59,8.71,2.54,2.7,7.19,6.69,11.9,7.63,4.27,5.46
ATATGTAGGTTAACGGGTCATTCAGTTTGCGCAT,2.83,3.03,1.03,3.05,0.599,5.14,7.84,6.45,4.4,6.25,8.01,7.92,2.68,1.82,2.04,3.26,3.42,3.42,1.02,2.54
TCTTGTAGATCAGCAGGTTAAGAATGCTGGCCAA,-0.0205,0.0347,-0.38,0.151,-0.573,0.607,-0.224,1.26,2.68,2.04,1.36,0.428,-0.195,-0.491,0.12,0.00264,-0.0255,0.239,-0.0617,0.12
CCTTACGGGTTAAGGTTATAGCACGGGTGGTACG,1.55,1.38,-0.0602,1.09,-0.11,2.09,1.12,1.61,0.309,1.09,0.0868,0.867,-0.169,-0.202,0.702,1.16,0.325,1.85,0.517,1.8
TAGCGTAGGTCATGCGGGCCAGTATAGTGTCGGC,4.01,3.6,0.172,2.19,-0.449,3.68,1.98,2.43,0.234,1.45,0.799,2.08,0.502,-0.521,0.769,2.18,-0.691,2.98,-0.473,3.77
AGAATGAGATTATTAAGATCAGGGAATTGCGGTC,-1.55,-0.864,-0.323,-0.702,-0.452,-0.715,0.449,-0.292,-0.0999,-0.261,-0.986,0.00075,0.944,0.0181,-0.475,-0.605,-0.339,-0.5,0.637,-0.639
CCTGCTGGGTCATGGTCAGCTAATCTACAGTATG,2.47,1.59,-0.658,1.42,-0.697,3.32,1.97,2.53,0.317,1.69,2.64,2.73,-0.296,0.15,0.949,1.24,-0.638,2.02,-0.488,3.35
CCTAGGAGGCCAATCTGGGTCACTCAAGGCTTGA,1.29,2.42,-0.439,1.35,-1.2,3.35,2.59,2.49,0.067,1.85,4.15,5.21,-0.00134,-1.3,0.591,1.97,-0.291,1.64,-0.236,1.94
CGAACTAGGTCATTGACAGGACAGTAAATAGTAA,4.05,2.93,0.467,2.31,-0.338,4.66,7.77,6.44,3.43,5.8,8.11,7.89,2.15,1.51,1.72,1.89,0.641,2.43,-0.0635,3.81
GCGACTGGGGCGTCAGCAGGTTACCATAACTTAA,-0.381,-0.378,-0.324,0.262,-1.19,0.425,0.0029,-0.411,-0.842,-0.965,0.993,0.504,-1.26,-0.889,-0.668,-0.181,-0.71,0.206,-1.15,0.327
CGTCCAAGGTCAGCAGGTCAGTGATAGCGACGTG,5.6,3.86,0.399,2.59,-0.265,4.52,4.13,4.45,1.15,3.05,3.28,3.76,-0.113,-0.161,2.53,3.41,0.512,4.49,1.26,5.45
CTTCCAAGGTGAACAAGGTCGTTGATTACTATTC,1.17,1.18,0.234,1.67,-0.522,2.49,0.855,1.31,0.0258,0.487,2.37,2.58,0.501,-0.605,0.985,2.6,1.19,1.97,-0.158,2.18
TAGCCTCGGTCATGCGGGCCAGTATAGTGTCGGC,0.522,0.28,-0.0554,-0.734,-0.472,-0.0733,-0.325,-0.494,-0.587,-0.372,-0.364,0.336,-0.318,-0.413,-0.406,-0.524,-0.81,-0.296,-0.888,2.36
GCAGACAGGTGAAACGCAGGTAGCTCAGGGTGGC,-0.298,-0.318,-0.974,-0.61,-1.08,0.412,0.213,-0.178,-0.645,-0.382,1.07,0.347,-0.762,-0.471,-0.599,-0.573,-0.785,-0.358,-0.976,0.536
ACTAGTTGGTCAGCTAAGGTCACACACAATTCGG,3.65,3.51,2.56,3.35,0.836,3.93,1.94,2.76,0.836,1.64,1.38,2.77,0.873,0.678,3.37,5.12,1.46,4.92,2.09,4
CGTACTGGGCCATCAGGTCATTGATATCAACGTT,1.44,1.12,0.948,1.53,-0.168,2.78,2.86,3.82,1.21,3.32,5.01,4.86,0.473,-0.333,1.12,1.67,0.831,1.88,-0.122,1.93
ATCTCTGGGTAAAGTTCAGTGAAAGATCGATAGA,1.19,1.87,1.6,1.39,1.23,2.87,4.06,5.26,3.21,4.78,1.98,2.87,0.904,1.34,1.32,2.12,1.91,1.55,1.47,2.73
ATAGAAAGGTCGTGAGGTGAGTATACAGAAAGGC,4.9,3.76,0.49,3.4,0.703,4.86,4.33,4.37,2.46,3.57,0.952,2.43,1.91,1.19,2,3.19,0.712,4.26,1.11,3.97
CGAACTAGGTCAAGGACTGTGAATCTCCGCACGC,3.02,2.02,-0.179,1.36,-0.152,4.37,7.06,6.47,4.05,5.99,8.18,8.06,0.764,0.958,1.34,0.92,-0.392,1.78,0.232,4.01
